# Source: PubChem BioAssay (National Center for Advancing Translational Sciences (NCATS))
# Shown is part of a subset that was picked to be rich in hits.
# Pf Dd2 growth: Plasmodium falciparum Dd2 growth inhibition; Potency, µM (top dose mostly 28.9 µM), for the others: at the top dose activity, negative = inhibition, usual class: inhibitors; P. falciparum Dd2 growth, SYBR Green, 72 h; actives 4.3% (n = 120,000); AID 1347417; active = well fitted inhibition curve with a large enough effect;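 also: plate controls were DMSO vehicle for no effect and reference drug for full effect; nearly all actives have a fitted effect of over 65% in size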
#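 Infected erythrocytes (Dd2, 0.3% parasitemia, 2.5% hematocrit final) are added to compound in RPMI-1640/Albumax II medium, grown 72 h at 37C in low oxygen, then lysed with saponin/Triton-X containing SYBR Green and read by fluorescence.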
# Starred values were filed as active, the others as inactive; i = inactive; ! = not confirmed by another sample; [ ] = remark or other dose. Potency is read from the fitted curve at half-maximal effect.
SMILES,Pf Dd2 growth
CCc1cccc2c(C(CC(=O)NC(C)CC)c3ccc(OC)c(OC)c3)c[nH]c12 (stereo not given),-4.2%
Cc1cnc(-c2ccncc2)n1C1CCN(C(=O)Cc2ccccc2)CC1,-3.6%
O=C(NCCc1ccc(Cl)cc1)C1CCc2nnc(C3CCN(C(=O)C4CC4)CC3)n21 (stereo not given),58.0%
COc1ccc(CC(=O)N2CCCCC23Cc2ccccc2NC3=O)cc1 (stereo not given),-4.5%
O=C(NCCCn1ccnc1)c1nc(-c2ccccc2)cc2[nH]ccc12,11.2µM*
CCOc1ccc(NC(=O)c2c(NC(=O)c3ccccc3F)sc3c2CCC3)cc1,i
COc1ccc(N2CCN(C3CCCN(CC4CC4)C3)CC2)cc1 (stereo not given),4.8%
COC[C@@H]1CN(S(=O)(=O)c2cccc(F)c2)C[C@H]1c1ccccn1,-6.0%
CCOC(=O)c1c(NC(=O)c2ccc(OC)cc2)sc2c1CCCCC2,30.3%
Cc1ccc(Cl)cc1N1CCN(C(=O)c2ccc3c(c2)N(Cc2ccccc2)CCS3)CC1,8.91µM*
Cc1cccc(N(C)c2ccc3nnc(-c4cc(C(=O)N(C)C)ccn4)n3n2)c1,i
O=C(NC1CCN(c2cc(-c3ccc(Cl)cc3)[nH]n2)C1)c1cccnc1 (stereo not given),i
O=C(NC1CCCN(c2cc(-c3ccc(F)cc3)[nH]n2)C1)C1CCCCC1 (stereo not given),i
COCCN1CCCCCC(O)c2cc(C(=O)N3CCN(C4CCCCC4)CC3)ccc21 (stereo not given),i
COc1ccc(-c2ncc3c(n2)OCCN(Cc2ccccc2)C3=O)cc1,1.26µM*
CCCCNC(=O)c1ccc(CN2C(=O)NC3(CCS(=O)(=O)CC3)C2=O)cc1,i
Cc1ccc(C)c(NC(=O)Cn2c(N3CCN(c4ccccc4)CC3)nc(C)cc2=O)c1,-42.1%
O=C1CCN(S(=O)(=O)c2ccccc2)CCCN(C(=O)c2nccc3ccccc23)CCN1,-29.3%
CCOc1ccc(C(=O)NCCn2cc(SCC(=O)Nc3ccccc3)c3ccccc32)cc1,4.47µM*
O=C(O)COc1ccc(-c2nccc3c2C(=O)N(Cc2c[nH]c4ccccc24)CC(COc2ccccc2)O3)cc1 (stereo not given),i
Cc1ccc(C2Cn3nnc(-c4nc(-c5cccnc5)no4)c3CO2)c(C)c1 (stereo not given),-15.1%
COc1ccc(/C=C/C(=O)Nc2nc3n(n2)C(c2ccccc2)C=C(c2ccccc2)N3)cc1 (stereo not given),7.94µM*
Cc1cccc(-c2nn3c(=O)cc(CN4CCN(S(=O)(=O)c5ccc(Cl)cc5)CC4)nc3s2)c1,8.91µM*
COc1cccc(-c2cn3c(n2)N(C(=O)C2CCCC2)CCC3)c1,8.91µM*
COc1ccc(F)cc1C(=O)N1CC[C@@H]2[C@@H](CCC(=O)N2CCN)C1,-11.1%
SMILES,Pf Dd2 growth
O[C@H]1CC[C@@H](Cc2cc(-c3ccccc3)on2)O[C@@H]1CNC1CCCCC1,4.47µM*
COCCn1c(=N)c(C(=O)NC2CCCC2)cc2c(=O)n3cc(C)ccc3nc21,3.3%
COc1ccc(CCNC(=O)c2c(OC)cc(=O)n3c2CCCC3)cc1OC,39.4%
COc1cc(CN2CCC3(CC2)CC(O)CCO3)cc(OC)c1 (stereo not given),-7.6%
CC(C)c1nc2c(c(-c3ccc(O)cc3)n1)CN(Cc1cccc(C(F)(F)F)c1)CC2,2.51µM*
O=C(Cc1ccccn1)N1CCN(c2nc3ncccc3o2)CC1,-16.0%[44.1 µM]
O=C(NC[C@H]1O[C@H](Cc2cc(-c3ccc(F)cc3)on2)CC[C@@H]1O)C1CCC1,i
Cc1cccc(CCNC(=O)c2cc3c(=O)[nH]c4ccc(C)cc4c3s2)c1,-17.2%
CC(C)(C)OC(=O)N1CCC(c2c(C(=O)Nc3ccc4c(c3)OCCO4)cnn2-c2ccc(F)cc2)CC1,7.94µM*
Cc1ccc(-n2nc3n(c2=O)CCN([S+](=O)([O-])c2c(C)noc2C)C3)cc1,i
O=C(c1ccccc1Cl)N1CCC2(C1)C(=O)N(CCc1ccccc1)c1ccccc12 (stereo not given),i
COc1ccc(N2CC(NC(=O)COc3cccc(C)c3)CC2=O)cc1OC (stereo not given),5.8%
COc1ccccc1CNC[C@H]1O[C@@H]2C[C@@H](CC(=O)N3CCC(F)(F)C3)O[C@@H]2[C@@H]1O,14.4%[44.1 µM]
O=C(c1ccc(Cl)nc1)N1CCC2(C1)C(=O)N(CCc1ccccc1)c1ccccc12 (stereo not given),12.6µM*!
Cc1ccccc1CN1C[C@@H]2[C@H](C1)N(Cc1ccccc1)C(=O)C(C)(C)[S+]2(=O)[O-],-1.3%[44.1 µM]
COc1cc2c(cc1OC)C(C[C@H]1CN(C(=O)c3ccc4c(c3)OCO4)CC[C@H]1CC(=O)O)=NCC2,-12.6%
COc1ccc(CC(=O)NCc2cn[nH]c2-c2ccc(C)cc2)cc1,-11.2%
COc1cc(NC(=O)Cn2c(-c3ccc(F)cc3)nc(C)cc2=O)cc(OC)c1,-6.0%
COC[C@@H]1CN(Cc2ccc(OC)cc2)C[C@H]1C(=O)N(C)C,-16.8%
COc1ccc(C(CNC(=O)COc2cc(C)cc(C)c2)N2CCOCC2)cc1 (stereo not given),-20.8%
